# Test results taken from the supplement of paper PMC4466140.
# B1: unnamed (peptide)
# chain: LLGRKRPVMERVVDI
# B2: unnamed (peptide)
# chain: VNFRRIPTGPDSPPT
# Key:
# Assay in all cases: SPOT peptide array binding signal intensity (averaged, normalized) (arbitrary units (background-subtracted, floor 0; scale differs between SH3 domains)); higher = stronger binding of the SH3 domain to the peptide
# [1] = molecular target: CaNbp2
# Outline: (§1)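 E. coli BL21(DE3) was used to express GST-fused SH3 domains from four yeast species, which were then purified on glutathione Sepharose. These were incubated at 10 μg/ml in TBS-based blocking buffer overnight at 4°C on cellulose membranes carrying synthetic 15-mer peptides, in which cysteines were replaced by serines. Binding signal is the replicate average of normalized, background-subtracted spot intensity, in arbitrary units that differ between domains.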
# [2] = molecular target: CaRvs167
# Outline: as §1
# [3] = molecular target: CaRvs167-3
# Outline: as §1
# [4] = molecular target: CaSho1
# Outline: as §1
# [5] = molecular target: CaSla1-D1-D2
# Outline: as §1
# [6] = molecular target: CaSla1-D3
# Outline: as §1
# [7] = molecular target: ScAbp1
# Outline: as §1
# [8] = molecular target: ScBbc1
# Outline: as §1
# [9] = molecular target: ScBem1-D1
# Outline: as §1
# [10] = molecular target: ScBzz1-D1
# Outline: as §1
# [11] = molecular target: ScBzz1-D2
# Outline: as §1
# [12] = molecular target: ScCyk3
# Outline: as §1
# [13] = molecular target: ScFus1
# Outline: as §1
# [14] = molecular target: ScHof1
# Outline: as §1
# [15] = molecular target: ScHse1
# Outline: as §1
# [16] = molecular target: ScLsb1
# Outline: as §1
# [17] = molecular target: ScLsb2
# Outline: as §1
# [18] = molecular target: ScLsb3
# Outline: as §1
# [19] = molecular target: ScLsb4
# Outline: as §1
# [20] = molecular target: ScMyo3
# Outline: as §1
# [21] = molecular target: ScMyo5
# Outline: as §1
# [22] = molecular target: ScNbp2
# Outline: as §1
# [23] = molecular target: ScPex13
# Outline: as §1
# [24] = molecular target: ScRvs167
# Outline: as §1
# [25] = molecular target: ScSho1
# Outline: as §1
# [26] = molecular target: ScSla1-D1-D2
# Outline: as §1
# [27] = molecular target: ScSla1-D3
# Outline: as §1
# [28] = molecular target: SpAbp1-D1
# Outline: as §1
# [29] = molecular target: SpBbc1
# Outline: as §1
# [30] = molecular target: SpBzz1-D1
# Outline: as §1
# [31] = molecular target: SpBzz1-D2
# Outline: as §1
# [32] = molecular target: SpCyk3
# Outline: as §1
# [33] = molecular target: SpHof1
# Outline: as §1
# [34] = molecular target: SpHof1-2
# Outline: as §1
# [35] = molecular target: SpHof1-3
# Outline: as §1
# [36] = molecular target: SpHse1
# Outline: as §1
# [37] = molecular target: SpLsb1
# Outline: as §1
# [38] = molecular target: SpLsb4
# Outline: as §1
# [39] = molecular target: SpMyo1
# Outline: as §1
# [40] = molecular target: SpNbp2
# Outline: as §1
# [41] = molecular target: SpPex13
# Outline: as §1
# [42] = molecular target: SpRvs167
# Outline: as §1
# [43] = molecular target: SpSla1-D1-D2
# Outline: as §1
# [44] = molecular target: SpSla1-D3
# Outline: as §1
# [45] = molecular target: AgAbp1
# Outline: as §1
# [46] = molecular target: AgBbc1
# Outline: as §1
# [47] = molecular target: AgBem1-D1
# Outline: as §1
# [48] = molecular target: AgBzz1-D1
# Outline: as §1
# [49] = molecular target: AgBzz1-D2
# Outline: as §1
# [50] = molecular target: AgCyk3
# Outline: as §1
# [51] = molecular target: AgFus1
# Outline: as §1
# [52] = molecular target: AgHof1
# Outline: as §1
# [53] = molecular target: AgHse1
# Outline: as §1
# [54] = molecular target: AgLsb1
# Outline: as §1
# [55] = molecular target: AgLsb4
# Outline: as §1
# [56] = molecular target: AgMyo5
# Outline: as §1
# [57] = molecular target: AgNbp2
# Outline: as §1
# [58] = molecular target: AgRvs167
# Outline: as §1
# [59] = molecular target: AgSho1
# Outline: as §1
# [60] = molecular target: AgSla1-D1-D2
# Outline: as §1
# [61] = molecular target: AgSla1-D3
# Outline: as §1
# [62] = molecular target: CaAbp1-D1
# Outline: as §1
# [63] = molecular target: CaAbp1-D2
# Outline: as §1
# [64] = molecular target: CaBbc1
# Outline: as §1
# [65] = molecular target: CaBem1-D1
# Outline: as §1
# [66] = molecular target: CaBzz1-D1
# Outline: as §1
# [67] = molecular target: CaBzz1-D2
# Outline: as §1
# [68] = molecular target: CaCyk3
# Outline: as §1
# [69] = molecular target: CaFus1
# Outline: as §1
# [70] = molecular target: CaHof1
# Outline: as §1
# [71] = molecular target: CaHse1
# Outline: as §1
# [72] = molecular target: CaLsb1
# Outline: as §1
# [73] = molecular target: CaLsb4
# Outline: as §1
# [74] = molecular target: CaMyo5
# Outline: as §1
binder,measurement,setting,value
B1,SPOT peptide array binding signal intensity,[1],595
same,SPOT peptide array binding signal intensity,[2],14.8
same,SPOT peptide array binding signal intensity,[3],1.75
same,SPOT peptide array binding signal intensity,[4],374
same,SPOT peptide array binding signal intensity,[5],154
same,SPOT peptide array binding signal intensity,[6],150
same,SPOT peptide array binding signal intensity,[7],33
same,SPOT peptide array binding signal intensity,[8],5.5
same,SPOT peptide array binding signal intensity,[9],3
same,SPOT peptide array binding signal intensity,[10],29.5
same,SPOT peptide array binding signal intensity,[11],24.5
same,SPOT peptide array binding signal intensity,[12],31.5
same,SPOT peptide array binding signal intensity,[13],163
same,SPOT peptide array binding signal intensity,[14],1
same,SPOT peptide array binding signal intensity,[15],552
same,SPOT peptide array binding signal intensity,[16],13.2
same,SPOT peptide array binding signal intensity,[17],≤ 0
same,SPOT peptide array binding signal intensity,[18],140
same,SPOT peptide array binding signal intensity,[19],27.5
same,SPOT peptide array binding signal intensity,[20],4
same,SPOT peptide array binding signal intensity,[21],1.5
same,SPOT peptide array binding signal intensity,[22],254
same,SPOT peptide array binding signal intensity,[23],53.5
same,SPOT peptide array binding signal intensity,[24],7.67
same,SPOT peptide array binding signal intensity,[25],412
same,SPOT peptide array binding signal intensity,[26],158
same,SPOT peptide array binding signal intensity,[27],78.5
same,SPOT peptide array binding signal intensity,[28],≤ 0
same,SPOT peptide array binding signal intensity,[29],5.5
same,SPOT peptide array binding signal intensity,[30],158
same,SPOT peptide array binding signal intensity,[31],≤ 0
same,SPOT peptide array binding signal intensity,[32],1
same,SPOT peptide array binding signal intensity,[33],104
same,SPOT peptide array binding signal intensity,[34],9.5
same,SPOT peptide array binding signal intensity,[35],29.5
same,SPOT peptide array binding signal intensity,[36],470
same,SPOT peptide array binding signal intensity,[37],0.5
same,SPOT peptide array binding signal intensity,[38],140
same,SPOT peptide array binding signal intensity,[39],5
same,SPOT peptide array binding signal intensity,[40],99.5
same,SPOT peptide array binding signal intensity,[41],16
same,SPOT peptide array binding signal intensity,[42],14.3
same,SPOT peptide array binding signal intensity,[43],≤ 0
same,SPOT peptide array binding signal intensity,[44],35
B2,SPOT peptide array binding signal intensity,[45],≤ 0
same,SPOT peptide array binding signal intensity,[46],2.5
same,SPOT peptide array binding signal intensity,[47],13
same,SPOT peptide array binding signal intensity,[48],23
same,SPOT peptide array binding signal intensity,[49],258
same,SPOT peptide array binding signal intensity,[50],≤ 0
same,SPOT peptide array binding signal intensity,[51],45
same,SPOT peptide array binding signal intensity,[52],6
same,SPOT peptide array binding signal intensity,[53],132
same,SPOT peptide array binding signal intensity,[54],0.5
same,SPOT peptide array binding signal intensity,[55],5
same,SPOT peptide array binding signal intensity,[56],≤ 0
same,SPOT peptide array binding signal intensity,[57],≤ 0
same,SPOT peptide array binding signal intensity,[58],3.17
same,SPOT peptide array binding signal intensity,[59],1
same,SPOT peptide array binding signal intensity,[60],≤ 0
same,SPOT peptide array binding signal intensity,[61],0.5
same,SPOT peptide array binding signal intensity,[62],≤ 0
same,SPOT peptide array binding signal intensity,[63],≤ 0
same,SPOT peptide array binding signal intensity,[64],6.75
same,SPOT peptide array binding signal intensity,[65],6
same,SPOT peptide array binding signal intensity,[66],41
same,SPOT peptide array binding signal intensity,[67],16.5
same,SPOT peptide array binding signal intensity,[68],6
same,SPOT peptide array binding signal intensity,[69],141
same,SPOT peptide array binding signal intensity,[70],≤ 0
same,SPOT peptide array binding signal intensity,[71],3.5
same,SPOT peptide array binding signal intensity,[72],≤ 0
same,SPOT peptide array binding signal intensity,[73],18.5
same,SPOT peptide array binding signal intensity,[74],0.5
same,SPOT peptide array binding signal intensity,[1],113
same,SPOT peptide array binding signal intensity,[2],1.33
same,SPOT peptide array binding signal intensity,[3],115
same,SPOT peptide array binding signal intensity,[4],94.5
same,SPOT peptide array binding signal intensity,[5],≤ 0
same,SPOT peptide array binding signal intensity,[6],≤ 0
same,SPOT peptide array binding signal intensity,[7],4
same,SPOT peptide array binding signal intensity,[8],2
same,SPOT peptide array binding signal intensity,[9],≤ 0
same,SPOT peptide array binding signal intensity,[10],6
same,SPOT peptide array binding signal intensity,[11],8.5
same,SPOT peptide array binding signal intensity,[12],1.5
same,SPOT peptide array binding signal intensity,[13],30
same,SPOT peptide array binding signal intensity,[14],0.5
same,SPOT peptide array binding signal intensity,[15],278
same,SPOT peptide array binding signal intensity,[16],≤ 0
same,SPOT peptide array binding signal intensity,[17],≤ 0
same,SPOT peptide array binding signal intensity,[18],79
same,SPOT peptide array binding signal intensity,[19],11
same,SPOT peptide array binding signal intensity,[20],≤ 0
same,SPOT peptide array binding signal intensity,[21],≤ 0
same,SPOT peptide array binding signal intensity,[22],35.5
same,SPOT peptide array binding signal intensity,[23],22.8
same,SPOT peptide array binding signal intensity,[24],0.167
same,SPOT peptide array binding signal intensity,[25],96.5
same,SPOT peptide array binding signal intensity,[26],≤ 0
same,SPOT peptide array binding signal intensity,[27],2.5
same,SPOT peptide array binding signal intensity,[28],≤ 0
same,SPOT peptide array binding signal intensity,[29],≤ 0
same,SPOT peptide array binding signal intensity,[30],50
same,SPOT peptide array binding signal intensity,[31],0.25
same,SPOT peptide array binding signal intensity,[32],≤ 0
same,SPOT peptide array binding signal intensity,[33],178
same,SPOT peptide array binding signal intensity,[34],6
same,SPOT peptide array binding signal intensity,[35],0.75
same,SPOT peptide array binding signal intensity,[36],192
same,SPOT peptide array binding signal intensity,[37],≤ 0
same,SPOT peptide array binding signal intensity,[38],27.5
same,SPOT peptide array binding signal intensity,[39],2.5
same,SPOT peptide array binding signal intensity,[40],14.5
same,SPOT peptide array binding signal intensity,[41],≤ 0
same,SPOT peptide array binding signal intensity,[42],10.7
same,SPOT peptide array binding signal intensity,[43],≤ 0
same,SPOT peptide array binding signal intensity,[44],≤ 0
